Experimental data published in PubChem BioAssay (NCATS).
Several values for one entry are separate records, joined by “and”; a condition that tells them apart may be missing. Equal values may be shown once. Inconclusive results are not listed. Activity calls are given as the source filed them. Unless noted, the call rests on the fitted dose curve; in most records, active means well fitted curve in the direction sought with a large enough effect; inconclusive means small, poorly fitted or top-dose-only effect, or another doubt; inactive means no such curve, though single readings can be large; an effect the other way counts as inactive or inconclusive.

Columns and labels:
[1] = molecular target: Estrogen receptor (Homo sapiens) (UniProt P03372); experiment: qHTS assay for small molecule agonists of estrogen receptor alpha signaling (AID 588514; calls by dose curve;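 further: 0% = vehicle only and 100% = reference agonist; nearly all actives have a fitted effect of over 70% in size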)
Summary of the method: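 ER-alpha-UAS-bla GripTite HEK 293 cells in medium with 2% charcoal/dextran-treated FBS were treated with compound titrations at 37 C for 18 hrs; beta-lactamase reporter read by CCF4 fluorescence after 2 hrs at RT.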

[2] = molecular target: ATP-dependent 6-phosphofructokinase (Trypanosoma brucei brucei) (UniProt O15648); experiment: qHTS Assay to Find Inhibitors of T. brucei phosphofructokinase: hit validation (AID 492961);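 further: luminescence reports ADP formed as PFK phosphorylates fructose-6-phosphate with ATP; on the % scale 0 is the no-effect control and ±100 the full control effect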
Summary of the method: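 Compounds titrated; %activity normalized to 0x and 1x enzyme controls, curve-fitted. Readout: ADP-Glo luminescence after 45 min room-temperature reaction of 1.25 nM PFK, 0.1 mM ATP, 0.5 mM F6P, pH 8.0.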

[3] = S16 Schwann cell PMP22 intronic element beta-lactamase assay (AID 624044; calls by dose curve;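 further: 0% = DMSO and -100% = potassium clavulanate positive control; nearly all actives have a fitted effect of over 15% in size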)
Summary of the method: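 Rat S16 Schwann cells with beta-Lac driven by a PMP22 intronic element, compound-treated 24 h at 37 °C. LiveBLAzer FRET B/G read: 460 nm normalized to potassium clavulanate vs DMSO; 535 nm FRET as viability; concentration-effect curves classified.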

CP215 = experiment: qHTS profiling for inhibitors of Plasmodium falciparum proliferation (AID 504749); further: nearly all actives have a fitted effect of over 60% in size; further: potency means the concentration at half of the fitted maximal effect; settings: P. falciparum in erythrocytes, SYBR Green DNA, 72 h; series mostly up to 28.7 µM
Summary of the method: (§1)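 Readout was DNA-dye fluorescence from lysed cultures, ex 485/em 535 nm. Parasitized red cells had grown 72 h with compound; data scaled between 0.29 uM artemisinin and DMSO wells and corrected using vehicle-only plates.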

CP297 = experiment: as above; settings: P. falciparum in erythrocytes, SYBR Green DNA, 72 h; series mostly up to 28.7 µM
Summary of the method: as §1

CP315 = experiment: as above; settings: P. falciparum in erythrocytes, SYBR Green DNA, 72 h; series mostly up to 28.7 µM
Summary of the method: as §1

DIV17 = experiment: as above; settings: P. falciparum in erythrocytes, SYBR Green DNA, 72 h; series mostly up to 28.7 µM
Summary of the method: as §1

Dd2 = experiment: as above; settings: P. falciparum in erythrocytes, SYBR Green DNA, 72 h; series mostly up to 28.7 µM
Summary of the method: as §1

PC26 = experiment: as above; settings: P. falciparum in erythrocytes, SYBR Green DNA, 72 h; series mostly up to 28.7 µM
Summary of the method: as §1

[4] = S16 Schwann cell viability assay (CellTiter-Glo assay) (AID 624031);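 further: native untransfected S16 rat Schwann cells; cellular ATP luminescence as a viability measure; plate controls were DMSO-treated cells for no effect and cell-free wells for full effect; nearly all actives have a fitted effect of over 70% in size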
Summary of the method: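 Parental S16 cells, 24 h compound, 37 °C. ATP-luminescence viability; DMSO = 0% activity, empty wells as reference; curves classified by fit quality and efficacy.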

CP286 = experiment: qHTS profiling for inhibitors of Plasmodium falciparum proliferation (AID 504749); further: nearly all actives have a fitted effect of over 60% in size; further: potency means the concentration at half of the fitted maximal effect; settings: P. falciparum in erythrocytes, SYBR Green DNA, 72 h; series mostly up to 28.7 µM
Summary of the method: as §1

CP335 = experiment: as above; settings: P. falciparum in erythrocytes, SYBR Green DNA, 72 h; series mostly up to 28.7 µM
Summary of the method: as §1

DIV30 = experiment: as above; settings: P. falciparum in erythrocytes, SYBR Green DNA, 72 h; series mostly up to 28.7 µM
Summary of the method: as §1

ICS = experiment: as above; settings: P. falciparum in erythrocytes, SYBR Green DNA, 72 h; series mostly up to 28.7 µM
Summary of the method: as §1

P94_40 = experiment: as above; settings: P. falciparum in erythrocytes, SYBR Green DNA, 72 h; series mostly up to 28.7 µM
Summary of the method: as §1

W2 = experiment: as above; settings: P. falciparum in erythrocytes, SYBR Green DNA, 72 h; series mostly up to 28.7 µM
Summary of the method: as §1

[5] = qHTS assay for small molecule activators of the nuclear factor-kappa B (NF-kB) signaling pathway (AID 651749; active means well fitted activation curve with a large enough effect in the signal ratio; the % refers to the signal ratio; further: % of control where 0% means no effect); settings: NF-kB-bla ME-180 cells, beta-lactamase FRET ratio, 16 h; hits give high values
Summary of the method: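 Incubation lasted 16 hr at 37C in 5% CO2 after 23 nL compound addition to ME-180 NF-kB-bla cells. Activation appears as beta-lactamase-mediated FRET loss.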

[6] = Dual reporter qHTS for antagonist of Pregnane X Receptor (hPXR) against the NCATS DSHEA and TCM libraries: Fluorescence Readout (AID 1920061); further: 0% is about no effect
Summary of the method: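 hPXR-Luc HepG2 cells exposed 24 h at 37 C to compounds with 2 uM rifampicin in antagonist mode; luciferase luminescence measured by ONE-Glo, with CellTiter-Fluor viability read beforehand.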

[7] = Viability counterscreen for agonist of constitutive androstane receptor (CAR) against the NCATS DSHEA and TCM libraries (AID 1794838);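 further: HepG2 cells with CYP2B6 reporter and hCAR plus 0.75 µM PK11195 antagonist; 0% is about no effect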
Summary of the method: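 HepG2-CYP2B6-hCAR cells (2,500/well) attached 5 h, then got compounds plus 0.75 uM PK11195 final. After 24 h at 37C, viability read by CellTiter-Fluor fluorescence (Ex/Em 405/540 nm).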

[8] = molecular target: Voltage-gated inwardly rectifying potassium channel KCNH2 (Homo sapiens) (UniProt Q12809); experiment: qHTS Assay for Small Molecule Inhibitors of the Human hERG Channel Activity (AID 588834);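 further: top concentration of the series differs between compounds; on the % scale 0 is the no-effect control and ±100 the full control effect; lower thallium flux fluorescence means stronger hERG block; nearly all actives have a fitted effect of over 50% in size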
Summary of the method: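 U2OS cells transduced with hERG via BacMam (MOI ~100), plated 2000/well, loaded with FluxOR thallium dye, compound ~10 min, then stimulation buffer; fluorescence decrease read kinetically; AC50 from Hill fits.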

Voltage-gated inwardly rectifying potassium channel KCNH2 (Homo sapiens), sequence (Q12809 whole entry, looked up): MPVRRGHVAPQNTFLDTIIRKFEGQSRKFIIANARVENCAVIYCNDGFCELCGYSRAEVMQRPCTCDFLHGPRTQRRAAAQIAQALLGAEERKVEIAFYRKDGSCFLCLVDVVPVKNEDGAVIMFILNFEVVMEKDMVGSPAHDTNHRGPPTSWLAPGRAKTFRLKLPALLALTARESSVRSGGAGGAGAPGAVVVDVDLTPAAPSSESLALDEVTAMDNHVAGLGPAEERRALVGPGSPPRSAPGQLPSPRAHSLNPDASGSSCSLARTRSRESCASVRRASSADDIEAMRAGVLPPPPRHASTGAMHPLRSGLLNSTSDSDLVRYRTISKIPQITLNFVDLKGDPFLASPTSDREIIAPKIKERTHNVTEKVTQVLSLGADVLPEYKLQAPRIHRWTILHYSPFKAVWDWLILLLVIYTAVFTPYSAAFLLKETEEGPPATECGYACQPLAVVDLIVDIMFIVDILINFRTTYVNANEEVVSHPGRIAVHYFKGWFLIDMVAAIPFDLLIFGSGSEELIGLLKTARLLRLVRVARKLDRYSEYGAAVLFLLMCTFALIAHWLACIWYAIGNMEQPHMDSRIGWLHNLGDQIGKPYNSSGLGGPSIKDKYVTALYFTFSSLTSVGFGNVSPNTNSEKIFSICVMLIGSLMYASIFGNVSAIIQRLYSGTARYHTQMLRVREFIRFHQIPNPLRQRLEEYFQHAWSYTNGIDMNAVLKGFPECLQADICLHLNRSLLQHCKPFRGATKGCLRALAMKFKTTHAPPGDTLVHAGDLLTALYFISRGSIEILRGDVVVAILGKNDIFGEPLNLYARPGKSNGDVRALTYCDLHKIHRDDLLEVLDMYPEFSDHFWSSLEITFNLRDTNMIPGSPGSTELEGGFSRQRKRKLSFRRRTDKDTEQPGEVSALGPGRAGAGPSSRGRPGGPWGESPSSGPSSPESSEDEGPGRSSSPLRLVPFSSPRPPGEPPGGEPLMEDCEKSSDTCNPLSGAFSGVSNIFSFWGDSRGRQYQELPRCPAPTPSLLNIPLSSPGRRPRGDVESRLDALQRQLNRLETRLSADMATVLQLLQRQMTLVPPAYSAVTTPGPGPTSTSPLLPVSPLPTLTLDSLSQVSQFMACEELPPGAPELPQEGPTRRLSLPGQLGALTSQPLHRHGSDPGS
ATP-dependent 6-phosphofructokinase (Trypanosoma brucei brucei), sequence (O15648 whole entry, looked up): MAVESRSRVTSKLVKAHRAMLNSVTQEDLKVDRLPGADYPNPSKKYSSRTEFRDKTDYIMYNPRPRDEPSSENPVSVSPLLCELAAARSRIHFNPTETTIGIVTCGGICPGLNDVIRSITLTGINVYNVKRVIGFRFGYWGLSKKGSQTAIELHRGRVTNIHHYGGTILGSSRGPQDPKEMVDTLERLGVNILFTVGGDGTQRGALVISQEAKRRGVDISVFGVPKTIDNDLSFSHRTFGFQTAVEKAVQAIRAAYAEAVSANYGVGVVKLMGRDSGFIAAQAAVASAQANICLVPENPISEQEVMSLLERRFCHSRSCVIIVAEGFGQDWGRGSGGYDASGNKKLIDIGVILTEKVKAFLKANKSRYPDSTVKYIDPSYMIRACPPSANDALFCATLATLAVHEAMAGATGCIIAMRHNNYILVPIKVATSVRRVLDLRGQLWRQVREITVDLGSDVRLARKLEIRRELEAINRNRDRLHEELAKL
Estrogen receptor (Homo sapiens), sequence (P03372 whole entry, looked up): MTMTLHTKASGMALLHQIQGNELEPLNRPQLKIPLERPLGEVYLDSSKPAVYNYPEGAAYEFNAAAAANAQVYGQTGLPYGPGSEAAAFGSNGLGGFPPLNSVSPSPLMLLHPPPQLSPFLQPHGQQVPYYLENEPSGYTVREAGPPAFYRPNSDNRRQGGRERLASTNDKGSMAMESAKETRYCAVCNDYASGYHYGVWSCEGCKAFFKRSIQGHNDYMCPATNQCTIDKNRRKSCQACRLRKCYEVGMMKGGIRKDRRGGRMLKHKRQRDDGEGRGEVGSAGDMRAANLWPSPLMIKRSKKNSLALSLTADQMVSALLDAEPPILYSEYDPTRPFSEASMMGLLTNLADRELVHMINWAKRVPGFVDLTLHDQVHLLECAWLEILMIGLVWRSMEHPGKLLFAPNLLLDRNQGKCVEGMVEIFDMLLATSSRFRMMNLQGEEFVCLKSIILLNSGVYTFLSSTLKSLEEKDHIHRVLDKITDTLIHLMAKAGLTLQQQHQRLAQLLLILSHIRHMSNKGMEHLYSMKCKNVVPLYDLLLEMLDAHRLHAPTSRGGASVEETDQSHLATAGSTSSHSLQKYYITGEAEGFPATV

O=C(O[C@@H]1Cc2c(O)cc(O)cc2O[C@@H]1c1cc(O)c(O)c(O)c1)c1cc(O)c(O)c(O)c1
inactive: Potency [1]

CC(C)CN(C[C@@H](O)[C@H](Cc1ccccc1)NC(=O)O[C@H]1CCOC1)S(=O)(=O)c1ccc(N)cc1
inactive: outcome [2] | Potency [3] | Potency (CP215) | Potency (CP297) | Potency (CP315) | Potency (DIV17) | Potency (Dd2) | Potency (PC26)

CC(C)CN(C[C@@H](OP(=O)(O)O)[C@H](Cc1ccccc1)NC(=O)O[C@@H]1CCOC1)S(=O)(=O)c1ccc(N)cc1
inactive: outcome [2] | Potency [4] | Potency [3] | Potency (CP215) | Potency (CP286) | Potency (CP297) | Potency (CP315) | Potency (CP335) | Potency (DIV17) | Potency (DIV30) | Potency (Dd2) | Potency (ICS) | Potency (P94_40) | Potency (PC26) | Potency (W2)

C[Si](C)(C)O[Si](C)(C)O[Si](C)(C)C
inactive: activation [5] -3.32%

COc1cc(-c2oc3cc(O)cc(O)c3c(=O)c2O)ccc1O
inactive: outcome [6]

CCCCCCCCOC(=O)c1cc(O)c(O)c(O)c1
inactive: Potency [1]

O=C(/C=C/c1ccc(O)c2c1[C@H](C(=O)O)[C@@H](c1ccc(O)c(O)c1)O2)O[C@H](Cc1ccc(O)c(O)c1)C(=O)O
inactive: outcome [7] | outcome [6]

O=C(O)c1cc(O)c2c(c1)[C@H]([C@H]1c3cc(C(=O)O)cc(O)c3C(=O)c3c(O[C@@H]4OC(CO)C(O)C(O)C4O)cccc31)c1cccc(O[C@@H]3OC(CO)C(O)C(O)C3O)c1C2=O (stereo not given in full)
active: Potency (DIV30) 15.1 µM
inactive: Potency [4] | Potency (CP286) | Potency (CP335) | Potency (Dd2) | Potency (ICS) | Potency (P94_40) | Potency (W2)

O=C(/C=C/c1ccc(O)c(O)c1)O[C@@H]1CC(O)(C(=O)O)C[C@@H](OC(=O)/C=C/c2ccc(O)c(O)c2)C1O (stereo not given in full)
inactive: outcome [7] | outcome [6]

O=C(O)CCCCCCCCC(=O)O
inactive: activation [5] -1.2%

O=C(/C=C/c1ccc(O)c(O)c1)O[C@@H](C(=O)O)[C@@H](OC(=O)/C=C/c1ccc(O)c(O)c1)C(=O)O
inactive: Potency [8]

CCC(C)n1ncn(-c2ccc(N3CCN(c4ccc(OCC5COC(Cn6cncn6)(c6ccc(Cl)cc6Cl)O5)cc4)CC3)cc2)c1=O (stereo not given)
inactive: Potency [8] | Potency [4] | Potency (CP297) | Potency (CP315) | Potency (DIV17) | Potency (DIV30) | Potency (P94_40)
active: Potency (CP286) 4.47 µM | Potency (CP335) 4.26 µM | Potency (ICS) 2.51 µM | Potency (W2) 2.13 µM

CC12CCC(CC1=O)C2(C)C (stereo not given)
inactive: Potency [8] | activation [5] -0.0521% and -0.265%

O=c1c(O[C@@H]2O[C@H](CO)[C@H](O)[C@H](O)[C@H]2O)c(-c2ccc(O)c(O)c2)oc2cc(O)cc(O)c12
inactive: outcome [7]
